From PubChem
ROCK2 blocker: blocks human Rho kinase 2 activity. AID 604. O75116. 60,000 compounds, 0.35% hits. inhibition, % at 6 µM. purified ROCK2, Kinase-Glo ATP depletion luminescence;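 active = inhibition above the screen-wide mean inhibition plus 3 SD, cut at about 18% in these data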;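 note: plate controls were DMSO wells for no effect and Y-27632 control wells after no-enzyme background subtraction for full effect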
FXIa inh mix: factor XIa (human) inhibition, mixture screen; P03951; purified FXIa, fluorogenic substrate, pooled mixtures; 62,000 compounds, 0.19% hits; inhibition, % at 5 µM;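 note: each value is inhibition by a whole ten-compound pool holding the compound; 0% = enzyme with no mixture and 100% = wells lacking enzyme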
FXIIa inh mix: blocks human factor XIIa in pooled compound mixtures; inhibition, % at 5 µM; 62,000 compounds, 0.2% hits; P00748; purified FXIIa, fluorogenic substrate;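 note: 0% = enzyme without compound and 100% = no enzyme blank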
Target sequence (P00748 20-372 limits assumed): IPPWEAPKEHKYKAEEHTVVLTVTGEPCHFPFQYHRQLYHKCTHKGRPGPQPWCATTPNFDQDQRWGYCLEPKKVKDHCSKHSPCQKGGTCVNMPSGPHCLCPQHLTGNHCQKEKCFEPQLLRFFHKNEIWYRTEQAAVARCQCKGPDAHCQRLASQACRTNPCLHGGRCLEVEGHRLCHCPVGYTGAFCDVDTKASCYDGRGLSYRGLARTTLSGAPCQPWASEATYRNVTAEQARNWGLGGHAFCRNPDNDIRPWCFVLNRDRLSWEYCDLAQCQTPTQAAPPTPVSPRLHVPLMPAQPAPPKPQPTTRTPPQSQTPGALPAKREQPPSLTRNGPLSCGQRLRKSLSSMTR
Target sequence (P00748 373-615 limits assumed): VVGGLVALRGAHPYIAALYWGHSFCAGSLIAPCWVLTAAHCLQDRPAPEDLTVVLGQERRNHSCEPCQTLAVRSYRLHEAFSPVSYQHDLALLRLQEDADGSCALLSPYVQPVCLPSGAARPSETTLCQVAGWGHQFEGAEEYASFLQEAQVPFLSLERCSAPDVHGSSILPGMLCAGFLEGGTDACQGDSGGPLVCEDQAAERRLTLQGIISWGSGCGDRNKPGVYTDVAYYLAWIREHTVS
PKA inh: blocks human protein kinase A activity; 65,000 compounds, 0.1% hits; inhibition, % at 6 µM; PKA Kemptide phosphorylation, Kinase-Glo ATP luminescence; P17612;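 active = inhibition above the screen-wide mean inhibition plus 3 SD, cut at about 21% in these data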
An asterisk follows results filed as active; x = no result given. An excerpt weighted towards active compounds, which were near 0.54% of everything screened. Cut-off read from the data, not from the text of the source, unless noted: active = inhibition above about 20% (passing the limit was not always enough); inactive = the rest.

SMILES | ROCK2 blocker | FXIa inh mix | FXIIa inh mix | PKA inh
COC(=O)c1ccc(OC(=O)C2CC(=O)N(c3ccc(C)cc3C)C2)cc1 (configuration not stated) | 2.8 | 31.2* | -4.0 | -0.3
CCN(CC)c1ccc(NC(=O)CN2C(=O)CSc3ncccc32)c(C)c1 | 0.5 | 22.9* | 0.3 | -5.8
CCC(C)(C)n1nnnc1C(c1ccc(OC)c(OC)c1)N1CCN(c2ccc(F)cc2)CC1 (configuration not stated) | -2.5 | 12.9 | 47.9* | -3.1
CCc1cc2c(=O)c(-n3cnc4ccccc43)coc2cc1O | -1.6 | 2.4 | 5.5 | -5.1
COc1ccc(-c2cc(N)n(S(=O)(=O)c3c(F)c(F)c(F)c(F)c3F)n2)cc1OC | -5.4 | 7.4 | 4.9 | -3.5
CCOC(=O)c1c(NC(N)=O)sc(C)c1C | 0.0 | 28.9* | 6.6 | -3.4
Cc1ccc(SCc2nc(-c3ccncc3)no2)cc1 | 24.3* | 2.7 | 3.1 | 20.9*
COc1ccc(-n2nnnc2Sc2ccc(S(=O)(=O)N3CCOCC3)cn2)cc1 | 5.4 | 2.3 | 18.5 | 2.4
Cc1ccc(CS(=O)(=O)CCC(=O)NCCCN2CCCC2=O)cc1 | -1.4 | 7.1 | 21.8* | 1.6
CC1CC(C)CN(CCCNC(=O)CNC(=O)Cn2ccc3ccccc3c2=O)C1 (configuration not stated) | x | -12.4 | 4.1 | -2.1
CCOc1c(C)cc2[nH]c(CCC(=O)O)nc2c1C | -8.4 | 8.6 | 1.6 | -0.3
Clc1ccccc1Cn1nnc2c(N3CCCC3)ncnc21 | 4.7 | x | x | 4.5
Cc1ccccc1NC(=O)Cn1c(C)nc2ccc(NC(=O)C3CC3)cc2c1=O | 18.9* | 3.4 | -18.7 | 9.5
Fc1ccccc1N1CCN(c2ncnc3[nH]ncc23)CC1 | 13.7 | -0.2 | 6.0 | 28.4*
CN1C(=O)CSc2ccc(NC(=O)NCc3cccnc3)cc21 | 57.8* | 7.0 | 11.6 | 0.3
Fc1ccccc1Cn1nnc2c(-n3ccnc3)ncnc21 | 27.2* | 4.1 | -4.2 | 24.1*
COC(=O)c1sc(N2C(=O)C(O)=C(C(=O)c3ccc(C)o3)C2c2ccc(F)cc2)nc1C (configuration not stated) | 3.5 | 39.8* | 4.3 | 9.5
COc1ccc2cc3c(N)c(C(=O)NCc4ccco4)sc3nc2c1 | 19.5* | -0.1 | 2.3 | -5.8
O=C1N2CCSC2=NC1(NS(=O)(=O)c1ccccc1)C(F)(F)F (configuration not stated) | -4.0 | 6.9 | 8.0 | 10.2
COc1cccc(-c2noc(-c3cccs3)n2)c1 | -4.2 | 1.6 | 31.1* | -1.7
CCN(CC)S(=O)(=O)c1cccc(-c2nnc(SCc3nnc(-c4cccs4)o3)n2N)c1 | x | 6.9 | 10.2 | -0.1
CCOC(=O)c1c(NC(=O)CNCCO)sc(C)c1C | -2.3 | 5.8 | -4.3 | -4.1
COc1cccc(-c2nc(-c3ccccc3)no2)c1 | 1.4 | 9.8 | 4.0 | -0.3
Nc1[nH]nc2nc(N3CCCC3)nc(-c3ccccc3)c12 | x | 4.4 | 2.7 | 25.6*
Cc1ccc(SCc2nc(-c3ccccc3)no2)cc1 | -3.9 | 8.9 | 13.0 | -6.3
Cc1ccc(NC(=O)CSc2nnc(CCCCCNC(=O)OC(C)(C)C)o2)c(C)c1 | 1.0 | -5.3 | -6.7 | 4.7
CCn1cc(C2=NOC(C(=O)Nc3c(C)nn(Cc4ccc(F)cc4)c3C)C2)c(C)n1 (configuration not stated) | 2.3 | 21.5* | 2.9 | 4.9
CCC(=O)Nc1ccc2nc(C)n(CC(=O)Nc3ccccc3)c(=O)c2c1 | -1.3 | 4.9 | 6.4 | 1.1
COc1ccc(S(=O)(=O)n2nc(-c3cc(OC)c(OC)c(OC)c3)cc2N)cc1OC | 4.8 | 5.6 | 21.4* | 4.5
O=c1ccc(=O)n2n1CC(O)C2 | 22.5* | -2.2 | 7.7 | 14.4
